Assay outcomes from PubChem.
ALR H2O2 inh: blocks human ALR sulfhydryl oxidase activity. P55789. purified ALR, DTT oxidation, H2O2 HRP-luminol luminescence. inhibition, % (test concentration not listed). 290,000 compounds, 3.8% hits. AID 485317;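 active = mean replicate inhibition above about 79%, with every replicate also reaching it, limit read from the data; inconclusive = only one of the two criteria met; inactive = mean below limit and not every replicate reaching it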
Target sequence (P55789 whole entry, looked up): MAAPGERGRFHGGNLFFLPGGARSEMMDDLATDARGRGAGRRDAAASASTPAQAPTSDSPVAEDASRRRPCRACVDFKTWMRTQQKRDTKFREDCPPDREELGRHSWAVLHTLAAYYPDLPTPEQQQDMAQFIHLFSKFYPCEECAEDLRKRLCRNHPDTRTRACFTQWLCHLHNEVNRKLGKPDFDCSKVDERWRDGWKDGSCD
UBC9 SUMO inh: blocks human SUMOylation mediated by UBC9; P63279; HTRF SUMOylation assay, SAE1/SAE2 + UBC9, in vitro; inhibition, % at 35 µM; 290,000 compounds, 0.36% hits; AID 2006; in the data active = inhibition above about 50%, passing the limit was not always enough; inconclusive = no clear call, values can overlap the other calls
Target sequence (P63279 whole entry, looked up): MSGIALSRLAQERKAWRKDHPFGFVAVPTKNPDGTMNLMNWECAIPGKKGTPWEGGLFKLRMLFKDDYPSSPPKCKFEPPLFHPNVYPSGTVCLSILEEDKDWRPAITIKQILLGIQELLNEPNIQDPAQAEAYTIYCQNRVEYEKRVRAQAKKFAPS
Efflux pump mplx: blocks antifungal efflux pumps in multiplex yeast assay; S. cerevisiae Candida pump triplex, Nile Red efflux; 330,000 compounds, 0.44% hits; inhibition, % at 10 µM; AID 485275;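 active = plate passing quality check with inhibition over a set limit, or well fluorescence over plate mean plus 4 SD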;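 note: Nile Red retained in pooled yeast measured as flow cytometry median fluorescence; higher means more Nile Red kept so more efflux inhibition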
PABP1 MLLE inh: blocks PAM2 peptide binding to the PABP1 MLLE domain. P11940. GST-MLLE / FITC-PAM2 fluorescence polarization. inhibition, % at 20 µM. 360,000 compounds, 0.36% hits. AID 588489; in the data active = inhibition above about 35%, passing the limit was not always enough
PABP FP inh: PABP-poly(A) binding inhibition; P11940; PABP-poly(A) RNA binding, fluorescence polarization; inhibition, % at 35 µM; 290,000 compounds, 1% hits; AID 2014;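 note: calls also rest on retests at 20 µM and on dose response follow-up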
eIF4H FP inh: inhibitors of RNA binding by human eIF4H; Q15056; eIF4H fluorescence polarization binding assay; inhibition, % at 35 µM; 290,000 compounds, 0.94% hits;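 note: calls also rest on retests at 20 µM and on dose response follow-up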
A number is an active result; - = inactive; ? = inconclusive; . = not tested or not shown. Shown are actives, neighbours in structure and some others; about 4.7% of the full set was active somewhere. Unless noted, the rule behind the calls is not given here.

SMILES	ALR H2O2 inh	UBC9 SUMO inh	Efflux pump mplx	PABP1 MLLE inh	PABP FP inh	eIF4H FP inh
CC1=CC(C)(C)N(C(=O)c2ccccc2)c2ccccc21	.	-	-	-	-	-
Cc1[nH]c2ccccc2c1SCC(=O)N1CCCCC1	?	-	-	-	-	-
CCCCn1c(-c2nn(C)c(C)c2Cl)n[nH]c1=S	-	-	-	-	-	-
COc1ccc(S(=O)(=O)CCC(=O)NCc2ccc(C)o2)cc1	86.5	-	-	-	-	-
O=C(NCc1ccco1)c1cccn2c(=O)c3cc4ccccc4cc3nc12	.	77.8	.	.	-	-
COc1cccc(NC(=O)C2(C)CCN2C(=O)CCc2ccc(Cl)cc2Cl)c1 (stereo not given)	.	.	.	-	.	.
O=C(NCCc1ccccc1)C1CCCN(S(=O)(=O)c2cnc[nH]2)C1 (stereo not given)	87	-	-	-	-	-
Cc1ccc(C(=O)Nn2cnnc2)cc1Cl	81	-	-	-	-	-
CCC(C)NC(=O)Cc1c(C)c2cc3c(cc2oc1=O)OC(C)(C)CC3 (stereo not given)	-	-	-	-	-	-
Cc1ccc(O)c(-c2cc(C(F)(F)C(F)F)[nH]n2)c1	98.2	-	-	-	-	-
Cc1c(C(=O)NNC(=S)Nc2ccc(S(N)(=O)=O)cc2)oc2ccccc12	99.0	-	-	-	-	-
COc1ccc(C)cc1NC(=O)C1CCN(S(=O)(=O)c2ccc3c(c2)NC(=O)CO3)CC1	-	-	-	-	-	-
O=S(=O)(Nc1cccc(-n2cnnn2)c1)c1ccccc1C(F)(F)F	-	-	-	-	-	-
Cc1ccc(NC(=O)COC(=O)C2CCN(c3ccc(C(F)(F)F)cn3)CC2)cc1	-	.	-	-	.	.
CCC1(c2ccc(F)cc2)NC(=O)N(CC(=O)Nc2ccc(S(N)(=O)=O)cc2)C1=O (stereo not given)	-	-	-	-	-	-
CC(=O)Oc1ccccc1C(=O)N(C1CCCCC1)C1CCCCC1	-	-	-	-	-	-
O=C(NC(=S)Nc1cc([N+](=O)[O-])ccc1O)c1cccnc1	-	-	-	42	-	-
O=C(OCCc1ccccc1)c1cc(O)c(O)c(O)c1	99	.	-	-	.	.
CC(=O)Oc1ccc2ccc3ccc(C(C)=O)cc3c2c1	.	.	.	-	.	.
O=C(CSc1nnc(Cn2cnc3ccccc32)o1)Nc1cccc2ccccc12	99	-	-	-	-	-
O=C(O)/C=C/C(=O)Nc1ccccc1C(=O)OCC(=O)c1ccc2c(c1)OCCO2	88	-	-	-	-	-
COc1ccccc1/C=C/C(=O)NCC(=O)N/N=C/c1ccccc1	-	-	-	-	-	-
Cc1ccc(CN2C(=O)N/C(=C\c3ccc(-c4ccc(C(=O)O)cc4C)o3)C2=O)cc1	-	-	-	-	73	87
CSc1nc(N(CCO)CCO)c2sc3nc(-c4ccco4)c4c(c3c2n1)CCC4	.	62	.	-	91	89
C[C@H]1CN([C@@H](C)CO)C(=O)CCCn2nncc2CO[C@@H]1CN(C)S(=O)(=O)c1cn(C)cn1	.	.	.	-	.	.
SMILES	ALR H2O2 inh	UBC9 SUMO inh	Efflux pump mplx	PABP1 MLLE inh	PABP FP inh	eIF4H FP inh
CCN(CC)S(=O)(=O)c1ccc(C)c(NC(=S)Nc2cccc(S(=O)(=O)N3CCCCCC3)c2)c1	-	-	-	36.5	-	-
NC(=O)c1ccc(NC(=O)COC(=O)c2cc3ccccc3cc2O)cc1	-	.	-	-	.	.
c1cc2c(c(NCc3ccncc3)c1)CCCC2	98.6	-	-	-	-	-
CN(CC(=O)N1CCOCC1)C(=O)CSc1nc2ccccc2s1	-	-	-	-	-	-
CCCCc1nnc(NC(=O)CSc2nc(O)c(Cc3ccccc3)c(=O)[nH]2)s1	99.0	-	-	-	-	-
CCC(C)NC(=O)Cn1c(=O)sc2ccccc21 (stereo not given)	-	-	-	-	-	-
O=C1C2C3CC(C(Br)C3Br)C2C(=O)N1c1nccs1 (stereo not given)	-	.	-	-	.	.
Cc1ccc(S(=O)(=O)N2CCN(C(=O)CSCc3ccc(C(C)C)cc3)CC2)cc1	-	.	-	-	.	.
O=C(O)c1cc2cccc(S(=O)(=O)N3CCOCC3)c2cc1O	-	51.8	-	-	-	-
NC(=O)CSc1nc2scc(-c3ccco3)c2c(=O)n1-c1ccccc1	-	-	-	-	51	67
CCN(CCCNC(=O)C1CCN(S(=O)(=O)N2CCC3(CC2)OCCO3)CC1)c1ccccc1	99	-	-	-	-	-
Cc1ccc(C(=O)Nc2nc(=O)[nH]s2)cc1	-	-	-	-	-	-
COC(OC)c1nc(SCC(=O)Nc2cccc(Cl)c2)ncc1C(=O)O	98.6	-	-	-	-	-
O=C(CSc1nnc(NC(=O)c2ccco2)s1)Nc1ccccc1Br	-	-	-	-	-	-
O=C(CSc1nc2ccccc2o1)Nc1nc(-c2ccccc2)cs1	99	-	-	-	-	-
CN(C)c1ccc(CNC(=O)C2CCN(S(=O)(=O)c3ccc4c(c3)CCC(=O)N4)CC2)cc1	91	-	-	-	-	-
Cc1ccc2c(c1)c1c(n2CC(O)CNC2CCCCC2)CCCC1 (stereo not given)	99	-	-	-	-	-
CCOc1cccc(=O)c2c(C)n(C)c(C)c12	-	-	-	-	69	60
Cn1c(=O)c(=O)n(C)c2cc(S(=O)(=O)CCC(=O)Nc3ccccc3C(F)(F)F)ccc21	.	.	.	-	.	.
COc1ccc(NC(=O)CSc2nc3ccccc3c(=O)n2CCNC(C)=O)c(OC)c1	-	-	-	-	-	-
O=S(=O)(c1ccc2c(c1)CCCN2)N1CCCC1	.	.	-	-	.	.
COc1ccc(NC(=O)COC(=O)CNC(=O)c2cccs2)cc1Cl	-	.	-	-	.	.
CC(C)(C)c1cc(CNC(=O)C2CCC(=O)N(Cc3ccccc3F)C2)[nH]n1 (stereo not given)	.	.	.	-	.	.
O=C(CSc1ncccn1)NN=C1CCCCCC1	-	-	-	-	120	82
COc1ccccc1-c1nc(C#N)c(N2CCN(c3cccc(Cl)c3)CC2)o1	-	-	-	-	-	-
SMILES	ALR H2O2 inh	UBC9 SUMO inh	Efflux pump mplx	PABP1 MLLE inh	PABP FP inh	eIF4H FP inh
CCCCOc1ccc(C(=O)NC)cc1	-	-	-	-	-	-
Cc1ccc(S(=O)(=O)NC(Cc2ccccc2)C(=O)NN)cc1 (stereo not given)	-	-	-	-	-	-
CCN(CC)CCn1c(=S)[nH]c2ccc(Br)cc2c1=O	97	-	-	-	-	-
O=c1[nH]c(=S)[nH]c2c1CN(Cc1ccc(F)cc1)CC2	.	.	-	38.5	.	.
O=C(NCCN1CCN(c2ccccc2F)CC1)C1CCCN(S(=O)(=O)c2cnc[nH]2)C1 (stereo not given)	88	-	-	-	-	-
C=CCn1c(SCC(=O)Nc2cccc(S(N)(=O)=O)c2)nc2sc(C)c(C)c2c1=O	-	.	-	-	.	.
NS(=O)(=O)c1ccc(CCNC(=O)COC(=O)c2ccc([N+](=O)[O-])o2)cc1	-	.	-	-	.	.
Cc1ccc(CNC(=O)COC(=O)c2cnc(C)cn2)cc1	-	-	-	-	-	-
Cn1c(SCc2ccc(C(=O)Nc3nccs3)cc2)nnc1-c1ccccc1	-	-	-	-	-	-
